Compound activity from PubChem BioAssay.
HT1080 IDH1KD tx – toxicity to HT-1080 IDH1 knockdown cells (counter line) | HT-1080 IDH1 knockdown viability, ATP luminescence, 48 h | Potency, µM (doses to about 46.1 µM), usual class: cytotoxic | 360,000 tested, 2% active | AID 686971
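Knockdown cells (IDH1KD HT-1080) received compounds 2 h after plating at 750 cells/well and were kept 48 h at 37 °C in 5% FBS RPMI. A CellTiter-Glo luminescence read gave % activity for curve fitting.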
KB-V1 MDR tox – KB-V1 MDR subline cytotoxicity; 400,000 tested, 3.4% active; Potency, µM (titrated, usually from 46.1 µM), hits mostly cytotoxic; KB-V1 MDR cells viability, CellTiter-Glo, 72 h; further: nearly all actives have a fitted effect of over 60% in size
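Cytotoxicity toward P-gp-expressing KB-V1 cells was determined as loss of CellTiter-Glo luminescence after 72 h at 37 degrees C. Compounds were tested in quantitative HTS format across a concentration range, with curves fitted to normalized data.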
TDP1 cell CPT – growth inhibition of DT40 Tdp1-/-;hTDP1 cells with camptothecin (screen for TDP1 inhibitors) | chicken DT40 Tdp1-/-;hTDP1 cells + 20 nM CPT, ATP luminescence, 48 h | Potency, µM (series often up to 46.2 µM), actives largely listed as inhibitors | 420,000 tested, 12% active | AID 686979; further: nearly all actives have a fitted effect of over 55% in size
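Cell growth measured by CellTiter-Glo luminescence after a minimum 48 h, 37 C compound exposure with 20 nM CPT in Tdp1-knockout DT40 cells stably expressing hTDP1, seeded 400/well; qHTS titration format.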
HT1080NT lethal – kills 2HG-producing HT-1080-NT fibrosarcoma cells | HT-1080-NT fibrosarcoma viability, CellTiter-Glo ATP luminescence, 48 h | Potency, µM (titrated, usually from 46.1 µM), hits mostly cytotoxic | 360,000 tested, 1.6% active | AID 686970;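 further: NT is the 2HG producing partner of a matched IDH1 knockdown line; nearly all actives have a fitted effect of over 55% in size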
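Viability by CellTiter-Glo luminescence after 48 h compound exposure at 37C of HT-1080-NT cells (750/well, RPMI, 5% FBS). % activity scaled between DMSO wells and medium-only wells, then curve-fitted and categorized by curve class.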
KB-3-1 tox – kills parental KB-3-1 adenocarcinoma cells | 400,000 tested, 1.4% active | KB-3-1 viability, CellTiter-Glo ATP luminescence, 72 h | Potency, µM (highest dose often 46.1 µM), usual class: cytotoxic; further: nearly all actives have a fitted effect of over 60% in size
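Cytotoxicity in the drug-sensitive parental line KB-3-1 was scored as loss of CellTiter-Glo luminescence following 72 h incubation with compound. Values come from curve fitting of normalized concentration-response data.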
DT40 TDP1 no CPT – qHTS for Inhibitors of human tyrosyl-DNA phosphodiesterase 1 (TDP1): qHTS in cells in absence of CPT. DT40 Tdp1-/- hTDP1 cells, no CPT, ATP luminescence, 48 h. Potency, µM (series often up to 46.2 µM), hits mostly inhibitors. 420,000 tested, 15% active. AID 686978, 2013; further: nearly all actives have a fitted effect of over 55% in size
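Camptothecin absent (DMSO only). Human TDP1-complemented DT40 knockout cells, 400 cells/well, 37 °C for minimum 48 hr; ATP measured via CellTiter-Glo, 30 min dark incubation, luminescence.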
A number is an active result; - = inactive; ? = inconclusive; . = no result shown; [ ] = remark or other dose. The list is not random: actives were taken first. Their share in the collection is about 19%. The call rests on the fitted dose curve; in most records, active means well fitted curve in the direction sought with a large enough effect; inconclusive means small, poorly fitted or top-dose-only effect, or another doubt; inactive means no such curve, though single readings can be large; an effect the other way counts as inactive or inconclusive.

SMILES	HT1080 IDH1KD tx	KB-V1 MDR tox	TDP1 cell CPT	HT1080NT lethal	KB-3-1 tox	DT40 TDP1 no CPT
Cc1ccc(-n2nc3c(=O)n(CCCC(=O)NCCN4CCN(C)CC4)nc(C)c3c2C)cc1	-	-	-	-	-	-
O=C(Cc1ccc(Cl)cc1)N/N=C/c1ccc(O)c(O)c1	-	?	?	-	?	13µM
CC1(C)C2CCC1(CS(=O)(=O)NCc1ccc(Cl)cc1Cl)C(=O)C2 (stereo not drawn)	-	10.3µM	-	-	?	-
O=S(=O)(c1cc(C(F)(F)F)ccc1Cl)N1CCN(c2ncnc3ccccc23)CC1	-	?	2.1µM	?	?	2.1µM
O=C(O)Cn1c(SCCOc2ccc(Cl)cc2)nc2ccccc21	-	-	-	-	-	-
CCCCn1cc(S(=O)(=O)c2cc(C)ccc2C)c(=O)c2cc(F)c(F)cc21	.	-	?	.	-	?
CC1C(c2ccccc2)OCCN1C(=S)Nc1ccc(S(=O)(=O)N2CCCCC2)cc1 (stereo not drawn)	-	-	-	-	-	?
Cc1nc(SCC(=O)N2CCN(c3ccccn3)CC2)c(C#N)c(C)c1C	-	7.31µM	-	-	-	-
O=C(Nc1ccc(F)c(F)c1)C1CCN(S(=O)(=O)c2cccc3nonc23)CC1	-	12µM	?	?	?	?
C#CC[N+](C)(C)CC#Cc1ccccc1	-	-	-	-	?	-
COc1ccc2cc3c(N)nn(C(=O)c4ccccc4[N+](=O)[O-])c3nc2c1	-	?	2.6µM	-	-	2.3µM
CCc1ccc(N(CC(=O)NC2CCCCC2)C(=O)CCC(=O)Nc2ccccn2)cc1	-	?	-	-	-	-
Cc1nnc2ccc(Oc3ccc(-c4ccccc4)cc3)nn12	?	-	13µM	-	-	?
O=C(CSc1nc2ccccc2s1)NC1CCCC1	-	-	-	-	?	-
CCN(CC(=O)Nc1ccc2c(c1)OCCO2)C(=O)/C=C/c1ccc([N+](=O)[O-])cc1	-	20.6µM	-	-	-	-
COCCCNC(=O)c1cc2c(=O)oc3ccc(C)cc3c2s1	.	.	6.51µM	.	.	5.8µM
CCN(c1nc(N)c(C(=O)N=C(N)N)nc1Cl)C(C)C	?	-	20.6µM	-	-	7.31µM
COc1ccc(NC(=O)c2ccc(C#N)cc2)cc1NS(=O)(=O)c1ccc(F)cc1	-	-	-	-	-	-
Cc1ccc(S(=O)(=O)N2CCN(Cc3cc(=O)n4nc(-c5ccccc5Cl)sc4n3)CC2)cc1	.	-	-	.	-	-
CN(Cc1ccco1)c1ncnc2ccc(-c3ccccc3Cl)cc12	.	-	21µM	.	?	?
CCN1C(=O)c2ccccc2Sc2ccc(NC(=O)N3CCN(c4cc(C)ccc4C)CC3)cc21	.	.	5.8µM	.	.	4.11µM
O=C(Nc1ccc(F)cc1F)c1cc(-c2ccccc2O)no1	.	?	-	.	-	-
Cc1ccc(NC(=O)c2ccc3c(=O)n4nc(Nc5ccccc5C)sc4nc3c2)cc1C	.	-	2.9µM	.	-	5.8µM
COc1ccccc1CCNC(=O)Cc1c(C)c2cc(Cl)c(O)cc2oc1=O	.	.	-	.	.	-
CC[C@H](C)[C@@H]1NC(=O)[C@H]([C@@H](C)CC)NC(=O)[C@@H](CC(C)C)NC(=O)[C@H](Cc2ccccc2)NC(=O)[C@H](Cc2ccccc2)NC(=O)[C@@H]2CCCN2C(=O)[C@@H]2CCCN2C(=O)[C@H](C(C)C)NC(=O)[C@H](CC(C)C)NC1=O	?	-	6.5µM	?	?	8.2µM
CCCC1=Nc2cc(C(=O)NCCN3CCOCC3)ccc2Sc2ccccc21	-	?	-	?	-	-
Cc1oc(-c2cccc(Cl)c2)nc1CN1CCC(C(=O)NC(C)C)CC1	.	-	-	.	-	-
COC(=O)Cc1c(C)c2cc3c(c(C)c2oc1=O)OCN(CCc1ccc(OC)cc1)C3	.	-	?	.	-	?
